We go through 10 molecules from PubChem BioAssay (NCI).

Molecules are shown by their SMILES. The panel holds about 79,000 compounds, 15% with a hit somewhere; the sample as a whole holds those more often. Values without a mark were called inactive. Active and inactive are the calls of the source. Cut-off read from the data, not from the text of the source: active = growth inhibition above about 70%; inactive = the rest.

The nature of assay [1]: NCI Yeast Anticancer Drug Screen. Data for the rad50 strain (AID 155).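 Note: 0% = growth of vehicle-only cultures of the same strain.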 Particulars: S. cerevisiae rad50 strain growth inhibition, hits give high values. Summed up:
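A DNA repair-deficient yeast mutant serves as the test organism; compound-induced growth inhibition is calculated against vehicle-treated cells.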

Assay [2] is described as follows: NCI Yeast Anticancer Drug Screen. Data for the mec2-1 strain (AID 157). Particulars: S. cerevisiae mec2-1 strain, hits give high values. Summed up: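 Strain: mec2-1 (DNA repair/cell cycle alteration). Compound exposure, then growth measured; inhibition expressed relative to vehicle.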
Assay [3] can be described thus: NCI Yeast Anticancer Drug Screen. Data for the sgs1 mgt1 strain (AID 161).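 Note: 0% = growth of cultures given vehicle only.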 The following applies: S. cerevisiae sgs1 mgt1 strain, hits give high values. Summed up: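 Genetically altered yeast, compound exposure, growth inhibition relative to vehicle.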
The nature of assay [4]: NCI Yeast Anticancer Drug Screen. Data for the cln2 rad14 strain (AID 165).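 Note: 0% = growth equal to vehicle treated cultures.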 The following applies: S. cerevisiae cln2 rad14 strain, hits give high values. Summed up:
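Compounds are applied to the cln2 rad14 yeast strain, and growth is then compared with that of vehicle-treated cultures to give inhibition.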

Assay [5] can be described thus: NCI Yeast Anticancer Drug Screen. Data for the bub3 strain (AID 167). Particulars: S. cerevisiae bub3 mutant strain, hits give high values. A digest of the protocol:
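Inhibition values come from growth of compound-treated mutant yeast normalised to vehicle-treated controls.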

The nature of assay [6]: NCI Yeast Anticancer Drug Screen. Data for the mlh1 rad18 strain (AID 175). The following applies: S. cerevisiae mlh1 rad18 strain growth inhibition, hits give high values. Summed up: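 Read-out is yeast growth inhibition, calculated against vehicle-only controls. The compound was applied to a strain engineered with DNA damage repair alterations.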
Setting [7] is: at 5.0 µM (retest, dose inferred, filed as 0.5).
Setting [8] is: at 50.0 µM (retest, dose inferred, filed as 5.0).

`Cc1ccccc1N=C(N)Nc1ccccc1C` (tested in a mixture with another compound): the growth inhibition in assay [1] (setting [7]) is 0%; in assay [1] (setting [8]), 15%; in assay [1] (at 50.0 µM), 12.9%; in assay [2] (setting [7]), -2%; in assay [2] (setting [8]) it was 7%; in assay [2] (at 50.0 µM) it was 27.8%. The growth inhibition in assay [3] (setting [7]) was -1%; in assay [3] (setting [8]), 5%; in assay [3] (at 50.0 µM), 30.6%; in assay [4] (setting [7]), -2%; in assay [4] (setting [8]) it was -16%; in assay [4] (at 50.0 µM) it was -62.5%. In addition, the growth inhibition in assay [5] (setting [7]) is 3%; in assay [5] (setting [8]) it was 11%; in assay [5] (at 50.0 µM) it was 11.5%; in assay [6] (setting [7]) it was -2%; in assay [6] (setting [8]) it was 13%; in assay [6] (at 50.0 µM), 28.6%.
As for `O=C1/C(=C/c2ccccc2)CCC/C1=C\c1ccccc1`, the growth inhibition in assay [1] (setting [7]) was 27%; in assay [1] (setting [8]), 60%; in assay [1] (at 50.0 µM), 83.8% (active); in assay [2] (setting [7]), 29%; in assay [2] (setting [8]), 77% (active); in assay [2] (at 50.0 µM), 86.6% (active). Moreover, the growth inhibition in assay [3] (setting [7]) was 36%; in assay [3] (setting [8]), 72% (active); in assay [3] (at 50.0 µM), 82.3% (active); in assay [4] (setting [7]), 21%; in assay [4] (setting [8]), 52%; in assay [4] (at 50.0 µM), 80.3% (active). Also, the growth inhibition in assay [5] (setting [7]) was 41%; in assay [5] (setting [8]), 69%; in assay [5] (at 50.0 µM) it was 84.8% (active); in assay [6] (setting [7]), 58%; in assay [6] (setting [8]), 76% (active).
Regarding `COc1c(C)c2c(c(O)c1C/C=C(\C)CCC(=O)O)C(=O)OC2`, the growth inhibition in assay [1] (setting [7]) is 31%; in assay [1] (setting [8]), 86% (active); in assay [1] (at 50.0 µM), 85.3% (active); in assay [2] (setting [7]), 11%; in assay [2] (setting [8]), 88% (active); in assay [2] (at 50.0 µM), 90.9% (active). In addition, the growth inhibition in assay [3] (setting [7]) is 30%; in assay [3] (setting [8]), 90% (active); in assay [3] (at 50.0 µM) it was 92.2% (active); in assay [4] (setting [7]), 32%; in assay [4] (setting [8]), 95% (active); in assay [4] (at 50.0 µM) it was 90.2% (active). Moreover, the growth inhibition in assay [5] (setting [7]) is 17%; in assay [5] (setting [8]), 91% (active); in assay [5] (at 50.0 µM), 89.2% (active); in assay [6] (setting [7]), 38%; in assay [6] (setting [8]), 92% (active).
As to `Cc1oc2c(C)c3oc(=O)cc(C)c3cc2c1CCl`, the growth inhibition is 27% in assay [1] (setting [7]); 94% (active) in assay [1] (setting [8]); 54.4% in assay [1] (at 50.0 µM); 32% in assay [2] (setting [7]); 97% (active) in assay [2] (setting [8]); 75.5% (active) in assay [2] (at 50.0 µM). For the same molecule, the growth inhibition in assay [3] (setting [7]) is 27%; in assay [3] (setting [8]), 95% (active); in assay [3] (at 50.0 µM) it was 87% (active); in assay [4] (setting [7]), 19%; in assay [4] (setting [8]) it was 89% (active); in assay [4] (at 50.0 µM), 67.5%. In addition, the growth inhibition in assay [5] (setting [7]) is 41%; in assay [5] (setting [8]), 97% (active); in assay [5] (at 50.0 µM), 84.1% (active); in assay [6] (setting [7]), 47%; in assay [6] (setting [8]), 96% (active); in assay [6] (at 50.0 µM), 90.7% (active).
Consider `CCOc1cc2c(cc1O)/C(=N\OC)C[C@@H]1[C@@H]2CC[C@]2(C)[C@@H](O)CC[C@@H]12`, for which the growth inhibition in assay [1] (setting [7]) is 16%; in assay [1] (setting [8]), 59%; in assay [1] (at 50.0 µM), 13.9%; in assay [2] (setting [7]) it was 0%; in assay [2] (setting [8]) it was 42%; in assay [2] (at 50.0 µM), -2.45%. The growth inhibition in assay [3] (setting [7]) is 5%; in assay [3] (setting [8]), 86% (active); in assay [3] (at 50.0 µM), 9.8%; in assay [4] (setting [7]) it was 23%; in assay [4] (setting [8]), 67%; in assay [4] (at 50.0 µM), 24.8%. The growth inhibition in assay [5] (setting [7]) is 25%; in assay [5] (setting [8]), 71% (active); in assay [5] (at 50.0 µM) it was 13.6%; in assay [6] (setting [7]) it was 16%; in assay [6] (setting [8]) it was 68%; in assay [6] (at 50.0 µM), 79.1% (active).
`OC(CSc1ccccc1)CN1CCN(c2ccc(Cl)cc2)CC1` (configuration not stated): the growth inhibition in assay [1] (setting [7]) is 8%; in assay [1] (setting [8]), 73% (active); in assay [1] (at 50.0 µM), 84.2% (active); in assay [2] (setting [7]), 5%; in assay [2] (setting [8]), 43%; in assay [2] (at 50.0 µM), 25.5%. Besides, the growth inhibition in assay [3] (setting [7]) is 6%; in assay [3] (setting [8]), 90% (active); in assay [3] (at 50.0 µM) it was 79% (active); in assay [4] (setting [7]), 9%; in assay [4] (setting [8]), 62%; in assay [4] (at 50.0 µM) it was 15.6%. Besides, the growth inhibition in assay [5] (setting [7]) was 7%; in assay [5] (setting [8]) it was 76% (active); in assay [5] (at 50.0 µM), 80.8% (active); in assay [6] (setting [7]) it was 4%; in assay [6] (setting [8]) it was 73% (active); in assay [6] (at 50.0 µM), 59.5%.
In the case of `Oc1c(C(Nc2ccccc2)c2ccccc2)ccc2cccnc12` (configuration not stated), the growth inhibition in assay [1] (setting [7]) was -5%; in assay [1] (setting [8]), 92% (active); in assay [1] (at 50.0 µM), 96.9% (active); in assay [2] (setting [7]), -2%; in assay [2] (setting [8]) it was 97% (active); in assay [2] (at 50.0 µM) it was 81.2% (active). In addition, the growth inhibition in assay [3] (setting [7]) was -4%; in assay [3] (setting [8]), 94% (active); in assay [3] (at 50.0 µM), 99% (active); in assay [4] (setting [7]), -4%; in assay [4] (setting [8]) it was 92% (active); in assay [4] (at 50.0 µM), 96.2% (active). The growth inhibition in assay [5] (setting [7]) is -8%; in assay [5] (setting [8]) it was 94% (active); in assay [5] (at 50.0 µM), 84% (active); in assay [6] (setting [7]) it was 0%; in assay [6] (setting [8]), 92% (active); in assay [6] (at 50.0 µM), 96% (active).
As to `OC(c1cc(-c2ccc(C(F)(F)F)cc2)nc(C(F)(F)F)c1)C1CCCCN1` (configuration not stated), the growth inhibition in assay [1] (setting [7]) is 23%; in assay [1] (setting [8]) it was 39%; in assay [1] (at 50.0 µM), 56.1%; in assay [2] (setting [7]), 24%; in assay [2] (setting [8]), 35%; in assay [2] (at 50.0 µM), 76.2% (active). The growth inhibition in assay [3] (setting [7]) was 33%; in assay [3] (setting [8]), 60%; in assay [3] (at 50.0 µM), 45.5%; in assay [4] (setting [7]) it was 31%; in assay [4] (setting [8]), 7%; in assay [4] (at 50.0 µM), 25.7%. Also, the growth inhibition in assay [5] (setting [7]) is 11%; in assay [5] (setting [8]), 36%; in assay [5] (at 50.0 µM) it was 33.5%; in assay [6] (setting [7]), 34%; in assay [6] (setting [8]), 65%.
On to `Oc1ccc(Cl)cc1Cc1cc(Cl)ccc1O`, for which the growth inhibition is -1% in assay [1] (setting [7]); 99% (active) in assay [1] (setting [8]); 3.65% in assay [1] (at 50.0 µM); -3% in assay [2] (setting [7]); 99% (active) in assay [2] (setting [8]); 10.3% in assay [2] (at 50.0 µM). The growth inhibition is 0% in assay [3] (setting [7]); 99% (active) in assay [3] (setting [8]); -2.55% in assay [3] (at 50.0 µM); -16% in assay [4] (setting [7]); 99% (active) in assay [4] (setting [8]); 24.6% in assay [4] (at 50.0 µM). Besides, the growth inhibition was -3% in assay [5] (setting [7]); 99% (active) in assay [5] (setting [8]); 16.6% in assay [5] (at 50.0 µM); -5% in assay [6] (setting [7]); 99% (active) in assay [6] (setting [8]); -7.85% in assay [6] (at 50.0 µM).
For the molecule `COc1ccc(C(OCC2OC(n3ccc(NC(=O)c4ccccc4)nc3=O)C(O)C2O)(c2ccccc2)c2ccccc2)cc1` (configuration not stated), the growth inhibition in assay [1] (setting [7]) is 56%; in assay [1] (setting [8]), 91% (active); in assay [1] (at 50.0 µM), 68.7%; in assay [2] (setting [7]), 23%; in assay [2] (setting [8]), 91% (active); in assay [2] (at 50.0 µM) it was 98.2% (active). For the same molecule, the growth inhibition in assay [3] (setting [7]) is 36%; in assay [3] (setting [8]), 83% (active); in assay [3] (at 50.0 µM), 56.4%; in assay [4] (setting [7]) it was 76% (active); in assay [4] (setting [8]) it was 96% (active); in assay [4] (at 50.0 µM) it was 84.8% (active). Besides, the growth inhibition was 52% in assay [5] (setting [7]); 90% (active) in assay [5] (setting [8]); 98.5% (active) in assay [5] (at 50.0 µM); 62% in assay [6] (setting [7]); 90% (active) in assay [6] (setting [8]); 84.2% (active) in assay [6] (at 50.0 µM).
